A selection: hits, their analogues and other compounds. The true share with any hit is near 12%.
AmpC detergent: AmpC beta-lactamase inhibition with detergent present. 370,000 compounds, 0.041% hits. AID 485294. AmpC hydrolysis of nitrocefin, absorbance 480 nm, 0.01% Triton. Potency, µM (top dose mostly 114 µM), inactives show at the top dose activity change, negative = inhibition, actives largely listed as inhibitors;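 further: potency means the concentration at half of the fitted maximal effect; 0% = no-compound wells and -100% = no-enzyme wells; nearly all actives have a fitted effect of over 25% in size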
Target sequence (P00811 whole entry, looked up): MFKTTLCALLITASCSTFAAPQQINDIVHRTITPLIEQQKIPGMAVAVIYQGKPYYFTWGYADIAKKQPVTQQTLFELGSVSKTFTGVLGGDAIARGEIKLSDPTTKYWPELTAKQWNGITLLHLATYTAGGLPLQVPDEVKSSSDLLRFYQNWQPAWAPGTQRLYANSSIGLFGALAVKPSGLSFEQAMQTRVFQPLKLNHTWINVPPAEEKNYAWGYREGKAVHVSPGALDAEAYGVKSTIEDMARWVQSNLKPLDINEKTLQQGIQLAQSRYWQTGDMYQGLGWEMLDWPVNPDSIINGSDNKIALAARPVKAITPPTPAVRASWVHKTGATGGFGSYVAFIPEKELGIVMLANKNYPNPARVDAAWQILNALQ
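20 mM phosphate pH 7.0 + 0.01% (detergent screen) or 0.0001% Triton X-100; 5.3 nM AmpC reagent; cpd preinc 15 min RT; nitrocefin (800 uM stock) to start; A480 q20 s × 4 min; Activity was normalised to no-enzyme and no-compound control wells.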
SARS PLpro yeast-1: SARS-CoV PLP inhibition in yeast. Potency, µM (series often up to 32.9 µM), inactives show at the highest dose activity, positive = growth rescue, usual class: activators. 330,000 compounds, 0.19% hits. AID 485353. S. cerevisiae expressing SARS-CoV PLpro, growth rescue; calls by dose curve; further: potency means the concentration at half of the fitted maximal effect; 0% is about no effect; nearly all actives have a fitted effect of over 55% in size
Pf growth 48h: inhibits P. falciparum growth in the first generation, 48 h; P. falciparum luciferase growth in erythrocytes, 48 h; 310,000 compounds, 5.9% hits; AID 504832; Potency, µM (titrated, usually from 28.7 µM), for the others: at the highest dose activity change, negative = inhibition, most hits filed as inhibitors; further: potency means the concentration at half of the fitted maximal effect; on the % scale 0 is the no-effect control and ±100 the full control effect
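Luciferase-expressing parasites in RBCs, 2% Hct / 0.1% parasitemia final; RPMI 1640 + 0.5% Albumax; 37 C, 5% CO2, one generation; luminescence read-out, lower signal = inhibition.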
AmpC no deterg: AmpC beta-lactamase inhibition without detergent | AmpC nitrocefin hydrolysis, absorbance 480 nm, 0.0001% Triton | Potency, µM (titrated, usually from 57.1 µM), for the others: at the highest dose activity change, negative = inhibition, hits mostly inhibitors | 330,000 compounds, 0.52% hits | AID 485341;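 further: potency means the concentration at half of the fitted maximal effect; plate controls were no compound for no effect and no enzyme for full effect; nearly all actives have a fitted effect of over 20% in size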
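20 mM phosphate pH 7.0 + 0.01% (detergent screen) or 0.0001% Triton X-100; 5.3 nM AmpC reagent; cpd preinc 15 min RT; nitrocefin (800 uM stock) to start; A480 q20 s × 4 min; Activity was normalised to no-enzyme and no-compound control wells.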
Pf growth 96h: inhibits malaria parasite growth, 96 h; Potency, µM (titrated, usually from 28.7 µM), for the others: at the highest dose activity change, negative = inhibition, actives largely listed as inhibitors; P. falciparum luciferase reporter growth, 96 h; 320,000 compounds, 6.9% hits; AID 504834; further: potency means the concentration at half of the fitted maximal effect; on the % scale 0 is the no-effect control and ±100 the full control effect
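96 h incubation, 37 C, 5% CO2, of luciferase-reporter P. falciparum-infected RBCs (2% hematocrit, 0.05% parasitemia final) with test compounds; endpoint luminescence.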
Sm TGR inh: inhibitors of Schistosoma mansoni thioredoxin glutathione reductase | Q962Y6 | purified TGR, DTNB reduction, TNB absorbance 405 nm | Potency, µM (series often up to 114 µM), inactives show at the top dose activity change, negative = inhibition, usual class: inhibitors | 360,000 compounds, 3% hits; further: potency means the concentration at half of the fitted maximal effect; on the % scale 0 is the no-effect control and ±100 the full control effect; nearly all actives have a fitted effect of over 60% in size
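Kinetic colorimetric format: TGR-catalysed, NADPH-driven DTNB reduction monitored via TNB absorbance. Enzyme dispensed at 20 nM; compound exposure 15 min at room temperature before reaction start.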
SARS PLpro yeast-2: Inhibits SARS-CoV PLP in yeast, hit validation; calls only; AID 652038; shares compounds with SARS PLpro yeast-1; 1,000 compounds, 19% hits; yeast expressing SARS-CoV PLpro, growth phenotype rescue; call rule not given here
Starred values were filed as active, the others as inactive; i = inactive; ? = inconclusive; . = not tested or not shown; + = active, no number. Unless noted, the call rests on the fitted dose curve; in most records, active means well fitted curve in the direction sought with a large enough effect; inconclusive means small, poorly fitted or top-dose-only effect, or another doubt; inactive means no such curve, though single readings can be large; an effect the other way counts as inactive or inconclusive.

SMILES	AmpC detergent	SARS PLpro yeast-1	Pf growth 48h	AmpC no deterg	Pf growth 96h	Sm TGR inh	SARS PLpro yeast-2
Cc1nnc2n(-c3ccccc3)c(=O)c3c4c(sc3n12)COC(C)(C)C4	-8.9%	?	7.3%	-0.8%	11.4%	0.0%	i
Cc1ccccc1-n1c(SCC(=O)c2cc(C)n(C)c2C)nnc1-c1cccnc1	-2.5%	2.7%	.	117.8%	?	-22.3%	.
CCOc1ccc(OCC)c(NS(=O)(=O)c2c(C(=O)N3CCC(C)CC3)c(C)n(C)c2C)c1	1.6%	.	.	.	.	8.8%	.
O=C(COC(=O)c1cccnc1Cl)NC1CCCCCC1	.	3.16µM*	.	-15.1%	.	.	i
COc1cc(/C=C/C(=O)O)ccc1OS(=O)(=O)c1cc(Br)ccc1C	-5.6%	10µM*	?	-27.6%	?	-14.5%	i
COc1cccc(NC(=S)NN2C(C)CCCC2C)c1 (centres undefined)	-2.1%	?	?	-16.8%	?	3.2%	+
CC(C)Cn1c(N)c(C(=O)COC(=O)c2cc(C(F)(F)F)nc3ccccc23)c(=O)n(C)c1=O	?	-15.2%	?	-21.6%	?	0.4%	.
O=P(N1CCCCC1)(N1CCCCC1)C(Cl)(Cl)Cl	1.7%	?	-11.9%	18.3%	.	-0.1%	i
O=C(/C=C/c1cccs1)NC(=S)NNC(=O)Cc1cccs1	?	?	?	-32.6%	-44.8%	-4.1%	+
O=C(NC(=S)Nc1ccccn1)c1ccco1	?	3.16µM*	102.6%	-13.6%	106.1%	24.5%	i
Nc1cc(Cl)nc(N/N=C/c2c(O)ccc3ccccc23)n1	-12.1%	2.51µM*	?	-35.0%	?	-0.1%	i
O=C(CCC(=O)Nc1cccc(Cl)c1)N/N=C/c1cc([N+](=O)[O-])ccc1O	-6.2%	-0.6%	?	-37.4%	59.5%	6.4%	.
COc1ccc2oc(-c3ccc(NC(=O)c4ccc(Cl)cc4Cl)cc3)nc2c1	12.3%	.	.	.	.	4.7%	.
CCOC(=O)C1CCN(S(=O)(=O)c2c[nH]c(=O)[nH]c2=O)CC1	-6.6%	-0.1%	21.2%	-13.4%	26.0%	-9.1%	.
Cc1ccc(NC(=O)Cn2cccc2)c(Br)c1	-8.3%	2.51µM*	1.0%	-14.7%	.	?	i
Cc1ccc2nc(Nc3nc(CSc4nnnn4-c4ccccc4)cc(=O)[nH]3)nc(C)c2c1	0.2%	?	.	-7.7%	49.7%	-4.1%	i
COc1ccc(C2=NN(C(=O)c3ccc(Cl)c([N+](=O)[O-])c3)C(c3ccccc3)C2)cc1 (centres undefined)	-11.9%	?	-13.7%	?	-7.6%	0.0%	?
Nc1nonc1C(=O)N/N=C/c1cc(Br)ccc1O	-3.4%	?	4.15µM*	-26.0%	13.0%	2.9%	+
COc1cccc(/C=N/NC(=O)C(=O)Nc2ccccc2OC(F)(F)C(F)F)c1O	-12.0%	3.55µM*	?	-26.7%	-2.2%	-22.3%	i
CCN1C(=O)N(c2cccc3ccccc23)C(C)=CC1(C)C	?	0.1%	-14.4%	-0.7%	?	-13.5%	.
CCOC(=O)c1[nH]cnc1C(=O)N1CCN(C(=O)OC(C)(C)C)CC1	-0.4%	?	11.7%	-10.5%	25.1%	-8.4%	?
N#C/C(=C\c1ccccc1)C(=O)Nc1nncs1	-8.5%	0.9%	-7.6%	-13.2%	?	-5.0%	.
CC(=O)Nc1cccc(C(=O)OCc2ccc(C(=O)Oc3ccc(Cl)cc3)cc2)c1	2.4%	?	11.2%	2.4%	-3.3%	0.6%	i
CCNc1nc(NCC)nc(Oc2ccc(OCC)nn2)n1	-16.2%	-0.3%	-1.3%	1.9%	23.9%	-2.0%	.
